# Measurements reported in ChEMBL document CHEMBL3988442, “University of Dundee, Small-Polar-MMV Screening Library” (2021).
# Among all 48,000 compounds or so, about 13,000 (27%) showed an effect of 50% or more. The list shows a part of the results.
# System: Wolbachia pipientis
# Test: Anti-Wolbachia Cell-Based Screen
# Format: functional
# Parameters: scale not given: in the data most compounds retested in dose-response had high values
# Settings: 5 µM
row,Compound,Percent Effect
1,CC1CCCCN1C1CN(c2nc(C3CCCC3)nc3c2cnn3C)C1 (centres undefined),0.03102%
2,CO[C@H]1CN(C(=O)c2ccc[nH]2)[C@@H]2COC[C@H]12,98.6%
3,Cc1ccc(S(=O)(=O)NC(=O)CCOCc2ccccc2)s1,4.537%
4,CC(C)N[C@@H]1CO[C@H](CNC(=O)Nc2ccccc2)[C@H]1O,-15.53%
5,CCC(=O)Nc1nnc(CCOc2cccc(OC)c2)s1,0.4737%
6,CCNC(=O)C1CCCN(c2ccc3ccc(F)cc3n2)C1 (centres undefined),95.98%
7,O=C(CN1C(=O)CCNC1=O)N1CCC(c2ccc(F)cc2)C1 (centres undefined),-18.18%
8,CN(C)CC(=O)N1CCC2(CC1)Cc1ccccc1CN(C)C2=O.O=C(O)C(F)(F)F,100.6%
9,OCCN1CCN(Cc2coc(-c3ccccc3Cl)n2)CC1,6.785%
10,O=C(O)C(F)(F)F.OCCOCc1nnn2c1CN(c1ncccn1)CCC2,8.15%
11,Cc1cccc(CN2Cc3[nH]nc(COCc4nccs4)c3C2)n1.O=C(O)C(F)(F)F,-5.307%
12,Cc1ccccc1CNC(=O)c1ccccc1-n1cnc(CN)c1,128.9%
13,O=S(=O)(NCCc1c[nH]c2ccc(F)cc12)C1CCOCC1,-14.21%
14,Cc1ccc(-c2nn3c(nc2=O)-c2ccccc2NC3C(=O)O)cc1C (centres undefined),-8.788%
15,Cc1ocnc1C(=O)N(Cc1cccnc1)C[C@@H]1CCC(=O)N1,-1.977%
16,COC(=O)c1ccc(CN2CCN(Cc3nc(C)no3)CC2)s1,97.03%
17,Cc1cccc(OCCC(=O)N2CCCN(CC(N)=O)CC2)c1C,-3.511%
18,COc1ccc(CN(C)CC2(O)CCNC2)cc1 (centres undefined),119.3%
19,COC(CNC(=O)N1CCC(n2cncn2)CC1)c1ccccc1 (centres undefined),1.274%
20,CN(C)Cc1nc(-n2cnc(C(=O)NCC3CC3)c2)n2ccccc12,123.3%
21,Cc1nccn1C1CCCN(C(=O)c2cccc(-n3cccc3)c2)C1 (centres undefined),98.3%
22,Cc1c(NC(C)C(C)C)cccc1C(=O)NCc1ccnn1C (centres undefined),9.043%
23,CN(CC(O)CO)c1nc(-c2cccnc2)nc2c1CCNC2 (centres undefined),5.807%
24,Cc1ccc(-n2cc(C(=O)N3CCCC(n4cccn4)C3)nn2)cc1 (centres undefined),117.4%
25,CNS(=O)(=O)c1csc(C(=O)N(C)Cc2sccc2C)c1,1.133%

row,Compound,Percent Effect
1,CCS(=O)(=O)N1CCN(CC(F)(F)F)CC1,6.417%
2,Cc1nc(C)n(CC2CCCN2Cc2cn(-c3ccccc3)nn2)n1 (centres undefined),-1.626%
3,N#CCCN(Cc1cccnc1)C(=O)Cc1ccc(-n2cnnn2)cc1,-0.659%
4,CCOc1ccc(C(=O)CCC(=O)NCCc2nncn2CC)cc1C,-15.05%
5,CSCCC(C)(O)CNC(=O)c1ccsc1 (centres undefined),-0.07665%
6,CC(=O)Nc1ccc(F)c(S(=O)(=O)NC(C)(C)C)c1,-3.757%
7,CO[C@@H]1CCN(Cc2ccoc2)[C@H]1Cc1ccccc1.O=C(O)C(F)(F)F,118.7%
8,CCc1oc(C(=O)NC(C)c2ncn[nH]2)cc1CN1CCCC1 (centres undefined),82.75%
9,Cl.Cl.O=C(NCc1cncc2c1CCN(Cc1cccc(F)c1)C2)C1CC1,1.539%
10,COCCN1CCN(C(=O)c2cc(C(C)C)on2)[C@H]2CS(=O)(=O)C[C@H]21,8.676%
11,Cc1[nH]c2ccc(CNC(=O)c3ccc(CN4CCCC4)o3)cc2c1C,16.58%
12,O=C(C1CCCN(Cc2ccccc2)C1)N1CCc2sccc2C1 (centres undefined),14.78%
13,CCS(=O)(=O)c1ncc(CN2CCSCC2)n1CCc1ccccc1,0.5583%
14,Cc1ccc2c(c1)c(CNC(=O)C1CCN(C(=O)C3CC3)CC1)nn2C,-8.87%
15,Cc1nc(CN2CCC3(CCCO3)CC2)c2ccccn12,20.84%
16,COC(=O)CCN(CC1CCCO1)C(=O)CCc1ccc(OC)cc1 (centres undefined),-1.307%
17,O=C1CC(c2ccsc2)c2c(n(C3CCOCC3)[nH]c2=O)N1 (centres undefined),5.675%
18,O=C(c1cnn[nH]1)N(Cc1ccncc1)CC1CCCO1 (centres undefined),-2.849%
19,Cc1csc(C2CCCCN2C(=O)CCCn2cccn2)n1 (centres undefined),-9.362%
20,CC(C)Cc1nc(NC(=O)c2cccnc2)n[nH]1,118.7%
21,CN1CC(Nc2nc3c(cnn3-c3ccccc3)c(=O)[nH]2)CCC1=O (centres undefined),9.222%
22,CC(CNS(N)(=O)=O)c1ccc(F)c(F)c1 (centres undefined),-14.37%
23,Cc1cc(CN(C)C(=O)NC2CCC(O)CC2)no1 (centres undefined),-5.162%
24,CNC(=O)c1cc(NC(=O)Nc2cnn(CC(C)C)c2)ccc1F,106.8%
25,COc1ccc(CN2Cc3cnn(C)c3C(COCC3CC3)C2)cc1 (centres undefined),13.17%

row,Compound,Percent Effect
1,O=C1CC2(CCN(C(=O)c3cccc(Cl)c3)CC2)CN1,-6.217%
2,O=C(COC1CCCCC1)N1CCN(C(=O)Cc2ccccn2)CC1,-7.801%
3,c1ccc2c(c1)CC(Cc1cc(N3CCCC3)cnn1)CCO2 (centres undefined),-11.32%
4,CC(C)CN1C(=O)C2(CCN(CC3CCOCC3)C2)c2ccccc21.O=C(O)C(F)(F)F (centres undefined),3.565%
5,CC(C)CC(NC(=O)CN(C)c1cnccn1)c1cccs1 (centres undefined),9.121%
6,CCc1nc(C2CCCN(C(=O)c3ccc(OC(C)C)nc3)C2)no1 (centres undefined),4.592%
7,COCCNc1ccc(CC2CCCN(Cc3c[nH]cn3)C2)nn1 (centres undefined),98.89%
8,COCC1CN(C(=O)Nc2cc(Cl)ccc2F)CCO1 (centres undefined),-13.77%
9,CC(=O)N1CC(=O)N(c2cnn(C)c2)CC12CCN(Cc1ccco1)C2 (centres undefined),98.22%
10,COc1ccc(C(C)N2CCC(OC)CC2)cc1Cl (centres undefined),17.11%
11,Cc1ccc(CN(C)C(=O)c2cc3c(c(S(N)(=O)=O)c2)CCC3)o1,-13.85%
12,CSCC(C)N(C)C(=O)c1nn(-c2ccc(F)cc2C)cc1O (centres undefined),188.7%
13,O=C(c1cnc(-c2ccccn2)s1)N1CCCC(n2cccn2)C1 (centres undefined),116.5%
14,CC(C)N(C)CC(=O)NC1CCc2nccn2C1 (centres undefined),10.39%
15,CC(=O)N1C[C@H](NS(=O)(=O)N2CCCC2)[C@@H](c2ccc(C)o2)C1,-3.445%
16,COC(=O)[C@@H]1C[C@H](NC(=O)Cn2c(=O)cc(C)c3ccccc32)CN1C,0.9939%
17,CN(CC(N)=O)C(=O)c1cnc(-c2ccc(Cl)s2)s1,2.419%
18,CC(=O)N1CCC2(CC1)c1ncc(-c3ccc(F)cc3)n1CCN2C,95.01%
19,Cc1ccc(C)c2c(O)cc(CNCc3ccc(S(N)(=O)=O)cc3)nc12,-3.225%
20,CCCc1cc(CNc2cc(CCC)nc3ccnn23)on1,-13.04%
21,OCCOCc1n[nH]c2c1CN(Cc1cccs1)C2,-8.945%
22,COCCNC(=O)[C@@H]1C[C@H]2[C@H](CCN2c2cc(OC)ncn2)O1,102.9%
23,c1ccc(Cn2ccnc2CNC2CCCOc3ccccc32)cc1 (centres undefined),-11.7%
24,CC(=O)NC1CCCN(C(=O)CNc2cccc(C)c2Cl)C1 (centres undefined),6.978%
25,Cc1ccccc1C(=O)NC1CCN(c2cnn(C)c2)C1=O (centres undefined),-0.04337%

row,Compound,Percent Effect
1,Cn1ncc(N2CCOC(CCNC(=O)CO)C2)cc1=O (centres undefined),110.6%
2,C1CCC(CN2Cc3nnn(CC4CC4)c3C(COCC3CC3)C2)C1.O=C(O)C(F)(F)F (centres undefined),107.6%
3,O=C(NC1CCCC1)NC1CCC(C(=O)N2CCSCC2)CC1 (centres undefined),9.425%
4,CC(C)c1ncc2c(n1)CN(CC1CCCCO1)CC2 (centres undefined),-13.54%
5,C[S+]([O-])c1nncn1CC(=O)c1ccc(OC(F)F)cc1 (centres undefined),-3.882%
6,CNC(=O)N1CC[C@@H]2CN(Cc3cccc(OC)c3)S(=O)(=O)[C@@H]2CC1,89.38%
7,CCc1nc(CN2CCN(C(=O)COCc3ccccc3)CC2)no1,16.69%
8,CCN(CC)C1CCN(C(=O)NCc2nncn2CC)CC1,7.856%
9,Cn1ccc2c(C(=O)NCCCS(C)(=O)=O)cccc21,-9.064%
10,O=C(O)c1ccccc1-c1ccc(CN2CCC(CO)CC2)cn1,112.1%
11,Cc1cnc(N2C[C@H]3C[C@H](C(=O)N(C)C)[C@@H](C2)O3)nc1,-7.121%
12,CC(C)Cc1noc(CNc2cc3c(cc2Cl)OCCCO3)n1,11.73%
13,c1cncc(NCCCNC2CCSC2)c1 (centres undefined),8.573%
14,O=C(CCOCC(F)(F)F)N1CCCC(n2ccnc2)C1 (centres undefined),105.8%
15,Cc1cc(C)nc(CCNC(=O)[C@H]2CNC[C@@H](C(=O)N3CCCC3)C2)n1,4.192%
16,CS(=O)(=O)NC[C@@H]1OC[C@H]2CN(Cc3ccsc3)CC[C@H]21.O=C(O)C(F)(F)F,83.99%
17,O=C(CCC1CCCC1)N1C[C@H]2CC[C@@H]1CN(Cc1ccncc1)C2,3.308%
18,Cc1nccc(C2CN(S(=O)(=O)N(C)C)C2)n1,92.05%
19,COCCC(=O)N1CCn2c(COCC3CC3)cnc2C1C (centres undefined),-18.59%
20,Cc1nc(CN2CCCN(C(=O)c3c(C)oc(C)c3C)CC2)cs1,108.1%
21,Cc1cc2nc(C(=O)NCc3cccnc3N(C)C)cc(C)n2n1,-11.37%
22,O=C(NCc1ccc(C(=O)O)o1)c1ccc(F)cc1,8.231%
23,CC(C)N(Cc1ccc(C(=O)O)o1)C(C)C.Cl,-3.405%
24,CN1CC2(COCCN(c3ncccn3)C2)OCC1=O (centres undefined),-2.048%
